HTT aggregate: qHTS Multiplex Assay to Identify Dual Action Probes in a Cell Model of Huntington: Aggregate Formation (GFP); PC12 HttQ103-GFP aggregates, Acumen cytometry, 40 h; Potency, µM (titrated, usually from 46.1 µM), for the others: at the highest dose activity change, negative = inhibition, actives largely listed as inhibitors; 1.1% of 220,000 active; also: potency is read from the fitted curve at half-maximal effect; % is scaled to controls: 0 for no effect and ±100 for the full control effect; nearly all actives have a fitted effect of over 60% in size
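Read-out: GFP aggregate count by laser scanning cytometer (488 nm excitation, 500-530 nm emission, 1–25 µm objects >6 SD above background). Cells: PC12, inducible HTTex1-Q103-GFP, 100 nM tebufenozide; compounds titrated.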
HPGD inh: qHTS Assay for Inhibitors of HPGD (15-Hydroxyprostaglandin Dehydrogenase); Potency, µM, without a hit: top-dose activity change, negative = inhibition, usual class: inhibitors; AID 894, 2007; 15-hydroxyprostaglandin dehydrogenase [NAD(+)] (Homo sapiens), P15428; 4.3% of 150,000 active; purified HPGD, NADH fluorescence kinetic, PGE2 substrate; active = well fitted inhibition curve with a large enough effect, not every such curve was filed as active; inconclusive = small, poorly fitted or top-dose-only effect, or another doubt; inactive = no such curve, though single readings can be large or run the other way; also: potency is read from the fitted curve at half-maximal effect; % is scaled to controls: 0 for no effect and ±100 for the full control effect
Target sequence (P15428 whole entry, looked up): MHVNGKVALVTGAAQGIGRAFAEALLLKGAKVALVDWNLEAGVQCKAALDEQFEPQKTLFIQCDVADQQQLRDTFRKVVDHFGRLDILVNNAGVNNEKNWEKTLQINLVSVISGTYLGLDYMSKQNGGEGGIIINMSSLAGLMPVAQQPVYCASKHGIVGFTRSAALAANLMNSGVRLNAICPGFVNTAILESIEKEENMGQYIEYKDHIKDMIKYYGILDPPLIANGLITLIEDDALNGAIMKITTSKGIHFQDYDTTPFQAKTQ
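20 nM HPGD preincubated 15 min at room temperature with compound in 50 mM Tris-HCl pH 8, 0.01% Tween 20. Started with 1 mM NAD+ and 30 uM prostaglandin E2; NADH fluorescence (360/450 nm) read 5 times over 30-s intervals, last minus first.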
PNC inhibitor: High Content Assay for Compounds that inhibit the Assembly of the Perinucleolar Compartment; PC3M PTB-GFP, PNC prevalence imaging, 16 h; stronger effect = lower value; activity change (PNC), negative = inhibition, % at 10 µM; 3.1% of 140,000 active;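 active = readout at or below -70, meaning at least 70% loss of cells showing the perinucleolar compartment, a nuclear body marking cancer cells; inconclusive = readout between -30 and a set limit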;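 also: plate controls were DMSO wells for no effect and camptothecin positive control wells for full effect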
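PC3M cells stably expressing PTB-GFP, 750–1000 cells/well, treated 16 h at 37 °C with compound (23 nl of library stock), in duplicate. After paraformaldehyde fixation and Hoechst stain, imaged at 20x; PNC prevalence scored by image analysis.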
HTT cytoprotect: qHTS Multiplex Assay to Identify Dual Action Probes in a Cell Model of Huntington: Cytoprotection (ATP) | PC12 HTT-Q103 induced, cytoprotection, ATP luminescence, 40 h | Potency, µM (series often up to 56.4 µM), inactives show cytoprotection (ATP increase), usual class: activators | 0.14% of 230,000 active; also: potency is read from the fitted curve at half-maximal effect; % of control where 0% means no effect; nearly all actives have a fitted effect of over 45% in size
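Rat PC12, Q103 Htt exon1-GFP fusion, ecdysone promoter; tebufenozide inducer 100 nM final; compound titration; qHTS, 1500 cells/well; ATPlite luminescent read.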
RGS12 GoLoco inh: qHTS Assay for Inhibitors of RGS12 GoLoco Motif Activity (Red Fluorophore); 0.44% of 230,000 active; Guanine nucleotide-binding protein G(i) subunit alpha-1 (Homo sapiens), P63096; Potency, µM (doses to about 61.6 µM), for the others: at the highest dose activity, negative = inhibition, most hits filed as inhibitors; Gai1:RGS12 GoLoco peptide FP, rhodamine, 10 min; active = well fitted inhibition curve with a large enough effect, not every such curve was filed as active; inactive = no such curve, though single readings can be large or run the other way; also: potency is read from the fitted curve at half-maximal effect; % is scaled to controls: 0 for no effect and ±100 for the full control effect; nearly all actives have a fitted effect of over 30% in size
Target sequence (P63096 whole entry, looked up): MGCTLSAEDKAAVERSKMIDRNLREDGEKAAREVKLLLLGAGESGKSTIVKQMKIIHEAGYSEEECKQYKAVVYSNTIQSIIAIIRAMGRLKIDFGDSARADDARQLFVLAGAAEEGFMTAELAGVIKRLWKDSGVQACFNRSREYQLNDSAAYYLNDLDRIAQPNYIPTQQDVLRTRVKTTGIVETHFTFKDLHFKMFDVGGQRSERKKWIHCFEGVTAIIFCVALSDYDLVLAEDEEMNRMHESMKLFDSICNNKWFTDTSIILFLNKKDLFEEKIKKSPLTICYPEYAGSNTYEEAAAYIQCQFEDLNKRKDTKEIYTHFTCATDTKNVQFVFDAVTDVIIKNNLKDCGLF
ALDH1A1 block: qHTS Assay for Inhibitors of Aldehyde Dehydrogenase 1 (ALDH1A1). Aldehyde dehydrogenase 1A1 (Homo sapiens), P00352. Purified ALDH1A1, NADH fluorescence, propionaldehyde substrate. Potency, µM (titrated, usually from 75.3 µM), for the others: at the highest dose activity, negative = inhibition, most hits filed as inhibitors. 7.3% of 220,000 active; active = well fitted inhibition curve with a large enough effect, not every such curve was filed as active; inconclusive = small, poorly fitted or top-dose-only effect, or another doubt; inactive = no such curve, though single readings can be large or run the other way;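 also: potency is read from the fitted curve at half-maximal effect; plate controls were no enzyme wells and a reference inhibitor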
* hit, by the source's call; ? = inconclusive; · = not tested or not shown; [ ] = another dose, or the depositor's remark. Rows were chosen to be rich in hits. Some 11% of all compounds tested hit in one or more screens of this group. Unless noted, calls follow the shape of the dose curve; as a rule, active = well fitted curve in the direction sought with a large enough effect; inconclusive = small, poorly fitted or top-dose-only effect, or another doubt; inactive = no such curve, though single readings can be large; an effect the other way counts as inactive or inconclusive.

SMILES | HTT aggregate | HPGD inh | PNC inhibitor | HTT cytoprotect | RGS12 GoLoco inh | ALDH1A1 block
COc1ccccc1N1CCN(C(=O)c2ccc(CSc3ccccc3)cc2)CC1 | 22.4µM* | -15.8% | ? | · | -0.9% | -6.3%
N#C/C(=C(/O)COC(=O)CSc1ccc2ccccc2c1)c1nc2ccccc2[nH]1 | 22.5% | -16.2% | -80.4* | 13.7%[1.9 µM] | 55.2% | -2.9%
COc1ccc2c(Cl)c(C(N)=O)sc2c1 | ? | -12.7% | 22.7 | -27.4% | 6.4% | -0.8%
Cc1cc(-n2c(C)cc(C(=S)N3CCOCC3)c2C)ccc1Br | -4.9% | 10µM* | -16.7 | 30.6%[10 µM] | 2.4% | 11.2µM*
Cc1ccccc1-c1cncnc1NC1CCNCC1 | · | -7.2% | · | 18.0% | -10.3% | 1.9%
C=CCN1C(=O)/C(=C/c2ccc(OCC(=O)O)cc2)S/C1=N/c1nccs1 | 16.0% | -18.8% | ? | · | 5.7% | 5.01µM*
COc1cccc(N=C2C(=O)N3CCCc4cccc2c43)c1 | ? | -11.3% | 15.9 | -4.4%[0.074 µM] | 6.0% | 0.159µM*
CCOC(=O)Cc1c(C)nc2c(C#N)c[nH]n2c1=O | 14.6% | -17.9% | 34.2 | -8.9% | 1.5% | -11.3%
COc1ccc2[nH]c(=O)c(NC(N)=S)nc2c1 | 2.3% | -23.1% | -20.3 | 8.8% | 3.7% | ?
CCCn1c(CCC(=O)Nc2ccccc2Cc2ccccc2)nc2cc(S(=O)(=O)N3CCOCC3)ccc21 | 23.7%[9.22 µM] | 0.9% | -3.7 | -29.5% | 155.7% | ?
C#CCCOC(=O)N1C2=NC(C(=O)OC)=C(C(=O)OC)[C@@H]3N(CC=C)c4ccccc4[C@]23C[C@H]1C(=O)OC | -4.8%[9.22 µM] | -0.6% | · | 5.4%[10 µM] | 3.5%[14.2 µM] | 4.2%[13.5 µM]
CC(=O)Oc1ccc(N2C(=O)CC(N3CCOCC3)C2=O)cc1 (configuration not stated) | 4.6% | -5.0% | -0.8 | 0.9%[10 µM] | -4.2% | 31.6µM*
CCCCC/C=C\C/C=C\CCCCCCCC(N)=O | · | -10.8% | · | 11.8% | -4.8% | 7.2%
N#CCCN(C(=O)Nc1ccc(Cl)c(Cl)c1)c1ccccc1 | -2.1% | -8.3% | ? | · | -4.5% | ?
c1ccc(Cn2c(NCc3ccccn3)nc3ccccc32)cc1 | -0.3% | · | · | · | 2.0% | -5.4%
O=C1C2CCCN2C(c2ccccc2)N1c1ccc(F)cc1 (configuration not stated) | -7.4% | -9.9% | 44.0 | 3.9% | 4.1% | 3.2%
O=C(COC(=O)c1cccc(S(=O)(=O)N2CCc3ccccc32)c1)Nc1ncc(Cl)cc1Cl | -27.8% | -8.5% | ? | 6.7%[10 µM] | -7.1% | -4.0%
CC(/C=C1\SC(=S)N(CC(=O)O)C1=O)=C\c1ccccc1 | 0.5% | · | · | -84.3% | 3.5% | ·
Nc1nc2nc3c(nc2c(=O)[nH]1)CN(c1ccc(C(=O)O)cc1)C3=O | · | -1.0% | · | -1.0%[10 µM] | 2.5%[14.2 µM] | 8.8%[13.5 µM]
COc1ccc(C(=O)N2CCC3(CCN(Cc4nccs4)CC3)CC2)cc1 | · | -6.9% | · | 0.3% | 5.7% | -2.0%
CCCCCCCCC[n+]1cccc2c3ccccc3ccc21 | 2.51µM* | ? | -1.6 | -70.0% | -6.1% | ?
Cc1csc(NC(=O)c2ccc(C)c([N+](=O)[O-])c2)n1 | -8.9% | 28.2µM* | -17.1 | -1.9%[10 µM] | 1.2% | ?
CC1CCCCC1NC(=O)C1CCN(C(=O)c2sccc2-n2cccc2)CC1 (configuration not stated) | 1.4% | -10.7% | ? | -0.4% | -5.2% | 1.12µM*
COc1ccc(OC)c(C(=O)COC(=O)C2CC3CCCC(C2)C3=O)c1 (configuration not stated) | -2.3% | -23.9% | ? | -13.0%[10 µM] | -10.8% | 7.08µM*
O=C1CSC(=S)N1/N=C\c1ccc(Cl)c([N+](=O)[O-])c1 | · | -18.3% | · | 13.7%[10 µM] | 2.4%[14.2 µM] | -15.8%[13.5 µM]
SMILES | HTT aggregate | HPGD inh | PNC inhibitor | HTT cytoprotect | RGS12 GoLoco inh | ALDH1A1 block
CCOC(=O)c1ccc(COC(=O)c2ccc3c(c2)-c2ccccc2C3=O)cc1 | 2.5% | -15.7% | 31.3 | -3.8% | 8.6% | -2.7%
O=C(NCc1ccccc1Cl)C(=O)NCC1OCCN1S(=O)(=O)c1cccs1 (configuration not stated) | 23.1% | · | · | 13.8%[10 µM] | 14.7% | 14.1µM*
CCCCC(=O)/C=C/n1c(=S)oc2ccccc21 | ? | ? | -116.4* | 9.9%[10 µM] | 0.0% | 11.2µM*
CC(C(=O)NCC1CCCCC1)N1CCN(S(=O)(=O)c2ccccc2F)CC1 (configuration not stated) | 11.8% | · | · | 10.5%[10 µM] | 5.6% | 15.8µM*
CCOC(=O)N1c2ccccc2Sc2ccccc21 | -25.5%[9.22 µM] | · | · | -14.1%[10 µM] | 9.7% | 14.1%
Cc1ccc(C2CC(=O)N3CN(Cc4ccco4)CSC3=C2C#N)cc1 (configuration not stated) | 9.2% | 15.8µM* | 7.6 | 5.5% | -13.0% | 11.2µM*
O=C(CCN1C(=O)c2cccc3cccc(c23)C1=O)NCc1ccco1 | · | · | · | · | 4.3% | ?
COc1ccccc1-c1cc(C(=O)N2CCc3ccccc3C2)no1 | · | · | · | -1.5% | · | ·
CCOC(=O)c1c(NC(=O)Cn2nnc(-c3ccc(Cl)cc3)n2)sc(C)c1C | -2.8% | -3.1% | 7.4 | -16.2% | 9.4% | 1.0%
Cc1onc(-c2ccccc2)c1CNS(=O)(=O)c1ccccc1 | -20.7%[9.22 µM] | · | · | -12.3%[10 µM] | 9.6% | ?
COCCNC(=O)/C(C#N)=C/c1cc(C)n(C2CCCCC2)c1C | -5.4% | · | · | -117.1% | 4.9% | ?
CCC(CC)C(=O)Nc1ccc(Sc2ccc([N+](=O)[O-])cc2)cc1 | 2.2% | · | ? | -66.3% | · | 1.12µM*
O=C(O)C1CCC[C@@H]2[C@@H]3CC(CN12)[C@@H]1CCCCN1C3 (some centres not stated) | · | -2.9% | · | 22.7% | 2.1% | 3.4%
CCc1ccc(OCC(=O)OCC(=O)c2ccc3c(c2)NC(=O)CO3)cc1 | 2.0% | -20.4% | 5.0 | 11.0% | 6.3% | -3.7%
CCOC(=O)C1CCCCN1Cc1cc(OC)ccc1OC (configuration not stated) | 1.6%[9.22 µM] | -5.4% | 20.8 | 6.8% | -0.6% | 15.8µM*
CCCCS(=O)CC(COc1ccc(Cl)cc1)OC(=O)c1ccccc1 (configuration not stated) | 9.7% | · | -119.5* | -12.1%[10 µM] | · | -11.1%
O=C1OCCC1Sc1nnc(-c2cccs2)n1Cc1ccccc1 (configuration not stated) | -7.4% | -10.4% | 55.2 | -3.0% | -4.4% | 20µM*
O=C(CCc1nc(-c2ccccc2F)no1)Nc1ccc(Oc2ccccc2)cc1 | 3.98µM* | -17.5% | ? | -88.7% | 5.7% | ?
COC(=O)c1c(NC(=O)CC2SC(N)=NC2=O)sc2c1CCCC2 (configuration not stated) | ? | -14.6% | 47.7 | -6.8%[10 µM] | 6.7% | 25.1µM*
